The structures appear in SMILES notation. Several values for one entry are separate records, joined by “and”; a condition that tells them apart may be missing. Equal values may be shown once. Activity calls are given as the source filed them. Unless noted, how the calls were made is not given here.

Assay [1] is described as follows: liver-stage malaria parasite growth inhibition, primary screen, cell-based, HepG2, luciferase luminescence, HepG2 viability (AID 624349; in the data active means parasite load remaining mostly below about 12%, no sharp cut-off; inactive means mostly above about 10%;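 further: 100% = mean of DMSO negative control wells on the same plate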). The settings on record: P. berghei liver stage in HepG2, luciferase luminescence, concentration not given here; parasite load remaining: stronger effect = lower value; viability: measured here: HepG2 viability without parasites.
In assay [2] the test system is Hepatitis C virus NS3 helicase. The experiment in a line: HCV NS3 helicase inhibitors, primary screen, biochemical, fluorescence polarization, LOPAC1280 library (AID 687035; in the data active means inhibition above about 37%). The note with it: Purified HCV NS3 helicase, Cy5-dT15 ssDNA binding fluorescence polarization; stronger effect = higher value; concentration not given here. On the technique in general: In fluorescence polarisation assays a small probe gives low polarisation when free and higher when bound to something large.

Assay [3] can be described thus: Cy5 fluorescence quenching or enhancement artefacts, artefact control for HCV NS3 helicase inhibitor project, biochemical, LOPAC1280 (AID 687037). The settings on record: Cy5-DNA-NS3h complex fluorescence interference counterscreen.
Assay [4] in a line: Cy5 fluorescence interference with SSB-bound oligo, artefact control for HCV NS3 helicase inhibitor project, biochemical, NIH Clinical Collection, E. coli SSB (AID 743268).
The test system of assay [5] is Hepatitis C virus NS3 helicase. The experiment in a line: HCV NS3 helicase inhibitors, primary screen, biochemical, fluorescence polarization, NIH Clinical Collection (AID 743270). The settings on record: NS3 helicase binding to Cy5-dT15 DNA, stronger effect = higher value, concentration not given here.
The target in assay [6] is Single-stranded DNA-binding protein (Escherichia coli (strain K12)) (UniProt P0AGE0). Kind of assay: E. coli SSB displacement from DNA, counter-screen for HCV NS3 helicase inhibitor project, biochemical, fluorescence polarization, NIH Clinical Collection (AID 743271; in the data active means inhibition above about 28%). The settings on record: stronger effect = higher value, concentration not given here. (In general: A counterscreen serves to expose hits that act by an unwanted route or on another target.)

A short description of assay [7]: fluorescence interference in NS3h assay format, artefact control for HCV NS3 helicase inhibitor project, biochemical, NIH Clinical Collection (AID 743272).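 Further: HCV NS3 helicase with a Cy5 labelled single stranded DNA probe.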 The settings on record: fluorescence interference counterscreen, stronger effect = lower value.
Assay [8] deals with Neuropilin-2 / VEGF-C interaction (human). The experiment in a line: inhibitors of NRP2–VEGF-C binding, biochemical, microplate binding format, z-score (AID 743281). The note with it: microplate NRP2/VEGF-C binding assay; stronger effect = lower value.
Assay [9] is described as follows: stimulators of nuclear beta-catenin in C2C12, primary screen, imaging, WNT3A-conditioned medium, mouse C2C12, NPC library (AID 1117326; in the data active means nuclear beta-catenin stimulation mostly above about 4.2%, no sharp cut-off; inactive means mostly below about 10%). The settings on record: stronger effect = higher value.
Assay [10] can be described thus: stimulators of insulin release from INS-1E, primary screen, cell-based, 5 mM glucose, NPC library (AID 1117329;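 active means compound raises insulin release from rat beta cells at 5 mM glucose, no numeric limit stated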). The settings on record: rat INS-1E insulin secretion, at 10 µM, stronger effect = higher value.
Assay [11] can be described thus: growth inhibition of GSK3B-pretreated HCT116 cells – cell-based, CellTiter-Glo, 0.2 to 20 µM (AID 1117336;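 active means compounds lowering colon cancer cell viability after pretreatment blocking the GSK3B kinase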). The note with it: HCT116 viability after GSK3B inhibitor, at 20 µM, stronger effect = higher value.
A short description of assay [12]: inhibition of endothelial tube formation, primary screen, imaging, VEGF stimulated, CD31 staining, tube area, NPC library (AID 1117340;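 active means compound that reduces growth-factor-driven endothelial tube area in a mixed cell culture, no cutoff stated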). The note with it: VEGF-stimulated ADSC/ECFC co-culture, at 10 µM, stronger effect = higher value.
A short description of assay [13]: glucagon-like peptide 1 release enhancers, primary assay, NCI-H716 cell line, NPC library (AID 1117341;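 active means compound raises GLP1 secretion from the human gut endocrine cells, with no numeric limit stated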). The note with it: NCI-H716 cells, at 10 µM, stronger effect = higher value.
Assay [14] can be described thus: HCT116 colon cancer cell growth inhibition, primary screen, CellTiter-Glo luminescence, NPC library (AID 1117342;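 active means compounds that lower survival of HCT116 colon cancer cells in the luminescence readout, no numeric limit stated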). The note with it: at 20 µM (top of the series).
Assay [15] in a line: CellTiter-Glo luminescent readout of SW480 viability loss, NPC library primary (AID 1117343;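 active means compounds that lower viability of the colon cancer cells in the luminescence readout, with no numeric limit stated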). The settings on record: CellTiter-Glo luminescence; at 20 µM (top of the series). In general terms: In ATP-based viability assays light output follows the ATP content of the culture.
Assay [16] in a line: decreased DLD-1 cellular survival, CellTiter-Glo luminescent readout, NPC compound collection, primary HTS (AID 1117346;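 active means compounds that lower survival of DLD-1 colon cancer cells in the luminescence readout, no cutoff given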). The note with it: DLD-1 viability, CellTiter-Glo luminescence; at 20 µM (top of the series).

As for `NC(=O)OCC(COC(N)=O)c1ccccc1`, in [1], the parasite load remaining is 83.2% (inactive) and 111% (inactive). The viability – broadly, a read-out of living cells in per cent, often relative to untreated cells – in assay [1] is 105% and 75.3%. For the same compound, the inhibition (usually the change of the read-out against control, counted positive when it falls) in assay [2] is -1% (inactive); in assay [5], -2.77% (inactive); in assay [6], -3.18% (inactive). In addition, in [3], the fluorescence ratio (interference) was 1 (inactive). Besides, the fluorescence ratio was 1.05 (inactive) in [4] and 0.9 (inactive) in assay [7]. For the same compound, the z-score in assay [8] was 0.0538 (inactive). In addition, the nuclear beta-catenin stimulation is -1.9% (inactive) in assay [9] (at 10 µM) and 0% in assay [9] (stimulation, at 2 µM). Besides, the insulin secretion stimulation in assay [10] was 0.3% (inactive). The viability decrease in assay [11] was -7.4% (inactive). In addition, the tube area decrease in assay [12] was -7.6% (inactive). The GLP1 secretion stimulation in assay [13] was -3% (inactive). Moreover, in assay [14], the inhibition of viability was 4.1% (inactive). Also, the viability decrease (inhibition) in [15] is -7.2% (inactive); in assay [16], -12% (inactive).
Consider `CCN1CCC[C@H]1CNC(=O)c1cc(S(N)(=O)=O)ccc1OC`, for which, in assay [1], the parasite load remaining was 118% (inactive) and 67.6% (inactive). Besides, the viability in assay [1] was 78.9% and 220%. Besides, the inhibition in [2] is -1% (inactive); in assay [5] it was 0.4% (inactive); in assay [6] it was 6.06% (inactive). Further, the fluorescence ratio (interference) in assay [3] was 1 (inactive). In addition, the fluorescence ratio was 1.03 (inactive) in assay [4] and 0.97 (inactive) in assay [7]. The z-score in assay [8] is -0.132 (inactive). The nuclear beta-catenin stimulation is -1.5% (inactive) in [9] (at 10 µM) and 0.2% in assay [9] (stimulation, at 2 µM). The insulin secretion stimulation in assay [10] is 1% (inactive). The viability decrease in assay [11] is -4.3% (inactive). The tube area decrease in assay [12] is 10.5% (inactive). The GLP1 secretion stimulation in assay [13] was -3% (inactive). Further, in assay [14], the inhibition of viability is -5.3% (inactive). Moreover, the viability decrease (inhibition) was -4.8% (inactive) in [15] and -5.7% (inactive) in [16].
Take `CCCOc1ccc(C(=O)OCCN(CC)CC)cc1N`: the parasite load remaining in assay [1] was 35.3% (inactive) and 89.5% (inactive) and 24.4% (inactive). The viability in assay [1] was 102% and 98.4% and 98.5%. Moreover, the fluorescence ratio in assay [4] is 0.101 (active); in assay [7] it was 1.02 (inactive). Further, the values for the inhibition in [5] and in [6] were -4.09% (inactive) and 0.29% (inactive), respectively. Besides, the nuclear beta-catenin stimulation in assay [9] (at 10 µM) is 1.3% (inactive); in assay [9] (stimulation, at 2 µM), 5.7%. For the same compound, in assay [10], the insulin secretion stimulation was 1.5% (inactive). Besides, the viability decrease in [11] was 47.8% (inactive). Moreover, the tube area decrease in assay [12] was -3.5% (inactive). Moreover, the GLP1 secretion stimulation in assay [13] is -1% (inactive). The inhibition of viability in [14] is 74.2% (active). Moreover, the results for the viability decrease (inhibition) in [15] and in assay [16] were 36% (inactive) and 90.1% (active), respectively.
For the compound `CC1(C)O[C@@H]2C[C@H]3[C@@H]4C[C@H](F)C5=CC(=O)C=C[C@]5(C)[C@@]4(F)[C@@H](O)C[C@]3(C)[C@]2(C(=O)CO)O1`, in [1], the parasite load remaining was 46.3% (inactive) and 25.1% (inactive). Further, the viability in assay [1] was 96.3% and 68%. Besides, the results for the fluorescence ratio in [4] and in [7] were 1 (inactive) and 0.97 (inactive), respectively. In addition, the inhibition in [5] is -1.36% (inactive); in [6] it was 0.29% (inactive). Moreover, the nuclear beta-catenin stimulation in assay [9] (at 10 µM) was -1.6% (inactive); in [9] (stimulation, at 2 µM), 2%. Moreover, in assay [10], the insulin secretion stimulation was 0.7% (inactive). Further, in [11], the viability decrease was -12.2% (inactive). The tube area decrease in assay [12] was 14.7% (inactive). The GLP1 secretion stimulation in assay [13] is -0.6% (inactive). In [14], the inhibition of viability is 19.8% (inactive). Further, the viability decrease (inhibition) is 1.8% (active) in assay [15] and 24.1% (inactive) in [16].

These data come from PubChem BioAssay.
